From PubChem BioAssay (NCATS)
Inconclusive results are not listed. Entries that show only a call come without a potency. The source made the active and inactive calls. Unless noted, calls come from the whole dose curve; as a rule, active = well fitted curve in the direction sought with a large enough effect; inconclusive = small, poorly fitted or top-dose-only effect, or another doubt; inactive = no such curve, though single readings can be large; an effect the other way counts as inactive or inconclusive.

What was measured:
[1] = Primary redox qHTS assay for identification of artifact compounds. (AID 1845223)
How it was run: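 Redox-cycling detection via DTT (250 uM final) oxidation coupled to Amplex Red (25 uM)/HRP (250 mU/mL) in HBSS. 15 min preincubation plus 30 min after DTT, room temperature. Ex/Em 525/598 nm; 4-parameter Hill fit against DMSO and 10 uM DA3003.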

PA-1 = assay: Primary qHTS to identify gynecologic anti-cancer compounds using libraries of approved drugs and bioactive compounds (AID 1345084); settings: Gynecologic cancer cell panel viability, ATPlite luminescence, 48 h; series mostly up to 57.5 µM; note: nearly all actives have a fitted effect of over 55% in size; note: potency is the fitted concentration of half-maximal effect
How it was run: (§1)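 Cell viability after 48 h drug treatment, ATPlite luminescence readout; five doses.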

Tov-21-G = assay: as above; settings: Gynecologic cancer cell panel viability, ATPlite luminescence, 48 h; series mostly up to 57.5 µM
How it was run: as §1

[2] = qHTS to identify inhibitors of the type 1 interferon - major histocompatibility complex class I in skeletal muscle: primary screen against the NCATS Mechanism Interrogation Plate v5.0 (MIPE) Libary (AID 1347411); note: nearly all actives have a fitted effect of over 65% in size
How it was run: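 Luminescence from CRISPR HiBit-tagged endogenous HLA-B in human myoblasts reported MHC class I level after 24 h of IFN-beta (4 ng/ml) plus compound. Compounds ran as 11-point 1:3 series, top 46 uM final.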

SKOV3 = assay: Primary qHTS to identify gynecologic anti-cancer compounds using libraries of approved drugs and bioactive compounds (AID 1345084); settings: Gynecologic cancer cell panel viability, ATPlite luminescence, 48 h; series mostly up to 57.5 µM; note: nearly all actives have a fitted effect of over 55% in size; note: potency is the fitted concentration of half-maximal effect
How it was run: as §1

[3] = target: Cytochrome P450 2D6 (Homo sapiens) (UniProt P10635); assay: Cytochrome P450 family 2 subfamily D member 6 (CYP2D6) small molecule antagonists: luciferase biochemical (cell-free) qHTS assay (AID 1645840; active = well fitted curve in the direction sought with a large enough effect in the repeat runs; an effect the other way counts as inactive or inconclusive; note: nearly all actives have a fitted effect of over 55% in size; note: potency is the fitted concentration of half-maximal effect)
How it was run: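 P450-Glo CYP2D6 system: proluciferin substrate converted by enzyme to luciferin, read by luminescence proportional to activity. Enzyme-substrate mix with compound 10 min at room temperature, then NADPH regeneration 1 h before detection reagent.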

[4] = target: Cytochrome P450 2C9 (Homo sapiens) (UniProt P11712); assay: Cytochrome P450 family 2 subfamily C member 9 (CYP2C9) small molecule antagonists: luciferase biochemical (cell-free) qHTS assay (AID 1645842; active = well fitted curve in the direction sought with a large enough effect in the repeat runs; an effect the other way counts as inactive or inconclusive; note: nearly all actives have a fitted effect of over 55% in size; note: potency is the fitted concentration of half-maximal effect)
How it was run: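 P450-Glo CYP2C9 system: proluciferin substrate with enzyme in mix containing 0.4% BSA, 10 min at room temperature, then NADPH regeneration solution added and incubated 1 h at 37C. Detection reagent stopped reaction; luminescence read after 20 min as RLU.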

CAOV3 = assay: Primary qHTS to identify gynecologic anti-cancer compounds using libraries of approved drugs and bioactive compounds (AID 1345084); settings: Gynecologic cancer cell panel viability, ATPlite luminescence, 48 h; series mostly up to 57.5 µM; note: nearly all actives have a fitted effect of over 55% in size; note: potency is the fitted concentration of half-maximal effect
How it was run: as §1

[5] = target: Catechol O-methyltransferase (Homo sapiens) (UniProt P21964); assay: Confirmatory Screen for Target Class Profiling of Small Molecule Inhibitors of Methyltransferases (AID 1745852; calls by dose curve; note: potency is the fitted concentration of half-maximal effect); settings: MTase-Glo luminescence, SAH detection, recombinant enzyme; measured here: COMT max response; stronger effect = lower value
[6] = target: Guanidinoacetate N-methyltransferase (Homo sapiens) (UniProt Q14353); assay: as above; settings: activity change, negative = inhibition: at 57.3 µM (top of the series) unless noted
[7] = target: Nicotinamide N-methyltransferase (Homo sapiens) (UniProt P40261); assay: as above; settings: MTase-Glo luminescence, SAH detection, recombinant enzyme; measured here: NNMT max response; stronger effect = lower value
[8] = target: Phenylethanolamine N-methyltransferase (Homo sapiens) (UniProt P11086); assay: as above; settings: MTase-Glo luminescence, SAH detection, recombinant enzyme; measured here: PNMT max response; stronger effect = lower value
[9] = target: Ubiquitin carboxyl-terminal hydrolase 1 (Homo sapiens) (UniProt O94782); assay: Inhibitors of USP1/UAF1: Pilot qHTS (AID 504865);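 note: rhodamine fluorescence freed from ubiquitin-rhodamine substrate followed over time; top concentration of the series differs between compounds; nearly all actives have a fitted effect of over 35% in size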
How it was run: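 In 50mM HEPES pH 7.8 containing 0.5mM EDTA, 1mM TCEP, 0.1 mg/ml BSA and 0.01% Tween-20, 1nM USP1/UAF1 is exposed to compound for 15 min, then Ub-Rho (150nM final) is added and fluorescence is read over time.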

[10] = target: Luciferin 4-monooxygenase (Photinus pyralis) (UniProt P08659); assay: Biochemical firefly luciferase enzyme assay for NPC (AID 624030);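 note: purified P. pyralis luciferase at 10 nM with luciferin and ATP substrate; nearly all actives have a fitted effect of over 70% in size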
How it was run: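 Counter-screen for direct inhibition of the luciferase enzyme by approved-drug library compounds, run at 10 nM enzyme in 50 mM Tris acetate (final). Luminescence was read within 5 min of enzyme-buffer addition and normalized to PTC124 versus DMSO (0%).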

[11] = Drug repurposing screens with cells derived from glioblastoma tumor samples (AID 1345199); settings: GBM patient neurospheres viability, ATP luminescence, 48 h; note: nearly all actives have a fitted effect of over 40% in size; note: potency is the fitted concentration of half-maximal effect
How it was run: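 Primary testing used CD133+ neurospheres from four GBM patients, seven concentrations, 48 h exposure and ATP-based viability; confirmation added three slower-growing patient lines.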

[12] = test system: Zika virus NS2B-NS3 protease; assay: Primary screen GU AMC qHTS for Zika virus inhibitors (AID 1347154); note: nearly all actives have a fitted effect of over 70% in size
How it was run: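 Unlinked Zika NS2B hydrophilic domain/NS3 protease domain noncovalent complex (25 nM final) in 10 mM Tris-HCl pH 8.0, 0.01% Tween 20, with AMC peptide substrate. Fluorescence (ex 340, em 450 nm) change over 15 min, room temperature; percent inhibition fitted to 4-parameter Hill equation.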

[13] = Primary qHTS for small molecule stabilizers of the endoplasmic reticulum resident proteome: Secreted ER Calcium Modulated Protein (SERCaMP) assay (AID 1508630)
How it was run: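 The SH-SY5Y reporter protocol was run at 3 concentrations up to 38.3 uM (primary) or 11 concentrations (follow-up): 16 h compound, 100 nM thapsigargin for 4 h, then extracellular luciferase luminescence.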

Chain of Cytochrome P450 2D6 (Homo sapiens) (P10635 whole entry, looked up): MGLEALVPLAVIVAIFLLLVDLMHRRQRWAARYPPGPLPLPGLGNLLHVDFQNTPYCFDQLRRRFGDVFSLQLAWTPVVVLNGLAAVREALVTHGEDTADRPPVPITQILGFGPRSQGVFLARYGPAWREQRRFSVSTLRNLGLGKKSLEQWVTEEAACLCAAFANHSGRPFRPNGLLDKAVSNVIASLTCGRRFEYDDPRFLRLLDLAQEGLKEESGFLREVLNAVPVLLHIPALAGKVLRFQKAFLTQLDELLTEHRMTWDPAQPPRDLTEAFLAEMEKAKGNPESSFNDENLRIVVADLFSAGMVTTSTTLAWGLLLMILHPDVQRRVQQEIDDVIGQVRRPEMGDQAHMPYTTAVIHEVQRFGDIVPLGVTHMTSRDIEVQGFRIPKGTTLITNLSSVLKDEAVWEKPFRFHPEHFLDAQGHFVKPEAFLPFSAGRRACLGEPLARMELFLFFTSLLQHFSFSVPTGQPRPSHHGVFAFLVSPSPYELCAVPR
Chain of Cytochrome P450 2C9 (Homo sapiens) (P11712 whole entry, looked up): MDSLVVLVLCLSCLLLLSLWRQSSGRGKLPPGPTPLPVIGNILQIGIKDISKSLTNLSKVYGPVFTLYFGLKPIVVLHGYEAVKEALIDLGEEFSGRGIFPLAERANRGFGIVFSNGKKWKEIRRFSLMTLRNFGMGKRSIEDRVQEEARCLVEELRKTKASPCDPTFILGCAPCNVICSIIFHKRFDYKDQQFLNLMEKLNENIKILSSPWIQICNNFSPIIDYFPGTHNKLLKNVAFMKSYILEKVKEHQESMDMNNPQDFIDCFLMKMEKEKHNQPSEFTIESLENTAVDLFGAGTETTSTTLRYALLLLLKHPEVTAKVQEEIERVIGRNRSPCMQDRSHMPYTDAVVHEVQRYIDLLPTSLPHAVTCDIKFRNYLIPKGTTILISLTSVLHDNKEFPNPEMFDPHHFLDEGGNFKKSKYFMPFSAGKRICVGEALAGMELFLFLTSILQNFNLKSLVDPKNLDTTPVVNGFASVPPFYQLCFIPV
Chain of Nicotinamide N-methyltransferase (Homo sapiens) (P40261 whole entry, looked up): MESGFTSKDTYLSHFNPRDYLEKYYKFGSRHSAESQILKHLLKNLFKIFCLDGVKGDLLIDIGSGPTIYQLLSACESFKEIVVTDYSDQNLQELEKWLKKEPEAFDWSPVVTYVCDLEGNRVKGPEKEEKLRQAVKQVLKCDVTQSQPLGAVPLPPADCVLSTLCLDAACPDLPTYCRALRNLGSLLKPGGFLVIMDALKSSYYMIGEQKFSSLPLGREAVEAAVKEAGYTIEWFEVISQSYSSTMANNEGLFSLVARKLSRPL
Chain of Catechol O-methyltransferase (Homo sapiens) (P21964 whole entry, looked up): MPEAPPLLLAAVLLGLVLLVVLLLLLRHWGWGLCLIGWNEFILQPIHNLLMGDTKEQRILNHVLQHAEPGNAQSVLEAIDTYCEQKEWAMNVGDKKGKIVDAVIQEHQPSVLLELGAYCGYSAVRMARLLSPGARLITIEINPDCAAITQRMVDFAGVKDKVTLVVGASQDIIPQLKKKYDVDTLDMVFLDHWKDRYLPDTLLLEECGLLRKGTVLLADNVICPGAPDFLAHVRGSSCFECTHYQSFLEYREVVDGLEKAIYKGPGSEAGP
Chain of Ubiquitin carboxyl-terminal hydrolase 1 (Homo sapiens) (O94782 whole entry, looked up): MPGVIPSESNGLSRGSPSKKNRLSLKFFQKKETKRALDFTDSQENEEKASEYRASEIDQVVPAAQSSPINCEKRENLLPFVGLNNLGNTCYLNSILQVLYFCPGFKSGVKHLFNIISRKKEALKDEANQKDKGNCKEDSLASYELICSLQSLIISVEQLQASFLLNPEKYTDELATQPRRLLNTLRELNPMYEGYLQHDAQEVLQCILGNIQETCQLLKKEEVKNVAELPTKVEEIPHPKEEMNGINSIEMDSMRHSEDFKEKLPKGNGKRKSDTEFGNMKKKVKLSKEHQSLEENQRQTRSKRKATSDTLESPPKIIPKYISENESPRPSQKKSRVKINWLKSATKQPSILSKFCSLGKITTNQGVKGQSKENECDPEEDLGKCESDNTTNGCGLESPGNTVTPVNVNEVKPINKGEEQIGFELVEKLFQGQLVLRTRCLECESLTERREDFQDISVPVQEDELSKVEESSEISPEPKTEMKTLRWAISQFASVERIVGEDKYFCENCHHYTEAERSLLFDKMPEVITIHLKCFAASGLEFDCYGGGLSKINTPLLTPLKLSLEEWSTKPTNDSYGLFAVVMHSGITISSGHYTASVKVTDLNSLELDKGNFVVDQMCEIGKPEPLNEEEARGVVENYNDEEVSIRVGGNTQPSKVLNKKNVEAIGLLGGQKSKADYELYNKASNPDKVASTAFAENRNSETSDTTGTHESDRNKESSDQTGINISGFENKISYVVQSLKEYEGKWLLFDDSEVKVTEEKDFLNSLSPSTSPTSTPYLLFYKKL
Chain of Phenylethanolamine N-methyltransferase (Homo sapiens) (P11086 whole entry, looked up): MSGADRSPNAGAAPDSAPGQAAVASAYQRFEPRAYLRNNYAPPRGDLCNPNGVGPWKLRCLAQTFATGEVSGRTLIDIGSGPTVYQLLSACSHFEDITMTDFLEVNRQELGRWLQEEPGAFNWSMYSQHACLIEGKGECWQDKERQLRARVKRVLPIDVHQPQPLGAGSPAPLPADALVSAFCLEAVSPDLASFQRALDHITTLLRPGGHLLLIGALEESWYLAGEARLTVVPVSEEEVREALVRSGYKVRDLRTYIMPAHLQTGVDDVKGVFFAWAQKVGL
Chain of Luciferin 4-monooxygenase (Photinus pyralis) (P08659 whole entry, looked up): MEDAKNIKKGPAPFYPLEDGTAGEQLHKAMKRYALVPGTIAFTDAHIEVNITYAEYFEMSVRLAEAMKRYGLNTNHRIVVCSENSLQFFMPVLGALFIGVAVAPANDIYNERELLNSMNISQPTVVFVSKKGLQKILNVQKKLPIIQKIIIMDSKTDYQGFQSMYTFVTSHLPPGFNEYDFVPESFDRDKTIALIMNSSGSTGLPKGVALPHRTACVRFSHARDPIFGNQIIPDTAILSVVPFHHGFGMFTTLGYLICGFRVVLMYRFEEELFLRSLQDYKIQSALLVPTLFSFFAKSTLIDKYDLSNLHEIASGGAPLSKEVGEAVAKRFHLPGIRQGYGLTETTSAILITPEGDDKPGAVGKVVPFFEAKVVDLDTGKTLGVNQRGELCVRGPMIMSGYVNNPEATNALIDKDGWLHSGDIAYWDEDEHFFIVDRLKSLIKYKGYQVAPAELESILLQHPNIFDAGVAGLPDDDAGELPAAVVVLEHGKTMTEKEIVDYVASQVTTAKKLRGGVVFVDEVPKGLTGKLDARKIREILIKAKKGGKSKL

CN([C@H]1c2cc(OCCCC(F)(F)F)ccc2OC(C)(C)[C@@H]1O)S(C)(=O)=O
Potency [1]: inactive | Potency (PA-1): inactive | Potency (Tov-21-G): inactive

N#C[C@@H]1C[C@@H]2C[C@@H]2N1C(=O)[C@@H](N)C12CC3CC(CC(O)(C3)C1)C2
Potency [2]: inactive | Potency [1]: inactive | Potency (PA-1): inactive | Potency (SKOV3): inactive | Potency (Tov-21-G): inactive

O=C(Nc1cccc(C(F)(F)F)c1)c1ccccc1NCc1ccncc1
Potency [1]: inactive | Potency (Tov-21-G): inactive

CN(C)CC(=O)Nc1ccc2[nH]c(=O)c3ccccc3c2c1
Potency [3]: inactive | Potency [4]: 13.5 µM (active) | Potency (CAOV3): inactive | Potency (SKOV3): inactive

C=C1C(=O)O[C@@H]2C[C@@]3(C)CCC[C@H](C)C3=C[C@H]12
Potency [1]: inactive | Potency (PA-1): inactive

CC(=O)Nc1ccc(C(=O)Nc2ccccc2N)cc1
Potency [1]: inactive | Potency (CAOV3): inactive | Potency (PA-1): 7.08 µM (active)

CC(C)n1cnc2c(Nc3cccc(Cl)c3)nc(NCCO)nc21
Potency [3]: 16.9 µM (active) | Potency [4]: 9.52 µM (active) | Potency (PA-1): inactive

CC1=CC(=O)[C@@]2(C(C)C)C[C@@H]12
activity [5]: -4.64% | Potency [6]: 48.2 µM (active) | activity [7]: -30.7% | activity [8]: -13.4% | Potency (CAOV3): inactive | Potency (SKOV3): inactive | Potency (Tov-21-G): inactive

CCC(=O)c1cc(-c2ccc(Cl)cc2)n(-c2ccc(S(N)(=O)=O)cc2)c1C
Potency [1]: inactive | Potency (PA-1): inactive | Potency (Tov-21-G): inactive

CN(C)CCCNc1nc(CN2CCN(C(c3ccc(Cl)cc3)c3ccc(Cl)cc3)CC2)nc2ccccc12
Potency [4]: inactive | activity [5]: 2.87% | activity change, negative = inhibition [6]: 0% | activity [7]: -46.9% | activity [8]: -0.0137% | Potency (PA-1): inactive | Potency (Tov-21-G): inactive

C[C@H](NC(=O)C(C)(C)Oc1ccc(C(F)(F)F)cn1)[C@@H](Cc1ccc(Cl)cc1)c1cccc(C#N)c1
Potency [1]: inactive | Potency (PA-1): inactive | Potency (Tov-21-G): inactive

COc1cccc(NC[C@@H](O)Cn2c3ccc(Br)cc3c3cc(Br)ccc32)c1
Potency [4]: inactive

COc1ccc2c(c1)CN(C(=O)CCN1CCC(Cc3ccccc3)CC1)CCS2
Potency [3]: 0.536 µM (active) | Potency (PA-1): inactive | Potency (Tov-21-G): inactive

CCCCC(=O)N(Cc1ccc(-c2ccccc2-c2nn[nH]n2)cc1)C(C(=O)O)C(C)C (configuration not stated)
Potency [9]: inactive | Potency [10]: inactive | Potency [1]: inactive | Potency (PA-1): inactive | Potency (Tov-21-G): inactive

CCOc1ccc(-c2nc(-c3cccc4c3CCC4NCCO)no2)cc1OCC (configuration not stated)
Potency [3]: inactive | Potency [4]: inactive | Potency [1]: inactive | Potency (PA-1): inactive | Potency (Tov-21-G): inactive

C=C1C(=O)O[C@@H]2/C=C(/C)CC3C=C(C[C@H](OC(=O)/C(C)=C\C)[C@@H]12)C(=O)O3 (some centres not stated)
Potency [1]: inactive | Potency (CAOV3): inactive | Potency (PA-1): inactive | Potency (SKOV3): inactive | Potency (Tov-21-G): inactive

CC[C@H](C)[C@H]1O[C@]2(CC[C@@H]1C)C[C@@H]1C[C@@H](C/C=C(\C)[C@@H](O[C@H]3C[C@H](OC)[C@@H](O[C@H]4C[C@H](OC)[C@@H](O)[C@H](C)O4)[C@H](C)O3)[C@@H](C)/C=C/C=C3\CO[C@@H]4[C@H](O)C(C)=C[C@@H](C(=O)O1)[C@]34O)O2
Potency (PA-1): inactive | Potency (SKOV3): inactive | Potency (Tov-21-G): inactive | activity, negative = cell killing ([11]; at 46.1 µM (top of the series), tumour line C): -34.4% (inactive) | Potency ([11]; tumour line A): 1.12 µM (active) | Potency ([11]; tumour line B): 3.98 µM (active) | Potency ([11]; tumour line D): 2.82 µM (active)

Clc1ccccc1CNCC1CCC(CNCc2ccccc2Cl)CC1 (configuration not stated)
Potency [9]: inactive | Potency [12]: inactive | Potency [13]: inactive | Potency [3]: 0.151 µM (active) | Potency [4]: inactive | Potency (Tov-21-G): inactive

COc1ccc(Cl)cc1[C@@]1(F)C(=O)Nc2cc(C(F)(F)F)ccc21
Potency [4]: 6.01 µM (active) | Potency [1]: inactive | Potency (CAOV3): inactive | Potency (Tov-21-G): inactive

CCN(CC)c1ccc(C(=C2C=CC(=[N+](CC)CC)C=C2)c2cc(S(=O)(=O)O)ccc2S(=O)(=O)[O-])cc1
Potency [12]: inactive | Potency [4]: 13.8 µM (active) | Potency (CAOV3): 28.2 µM (active) | Potency (PA-1): 3.55 µM (active) | Potency (Tov-21-G): 25.1 µM (active)

CC(=O)N1c2ccc(-c3ccc(C(=O)O)cc3)cc2C(Nc2ccc(Cl)cc2)CC1C (configuration not stated)
Potency [3]: inactive | Potency [4]: 8.49 µM (active) | Potency (CAOV3): inactive | Potency (SKOV3): 3.98 µM (active) | Potency (Tov-21-G): 2.24 µM (active)

CC(CCC1(O)OC2CC3C4CC=C5CC(O[C@@H]6O[C@H](CO)[C@@H](O[C@@H]7O[C@H](CO)[C@@H](O)[C@H](O)[C@H]7O)[C@H](O)[C@H]6O[C@@H]6O[C@@H](C)[C@H](O)[C@@H](O)[C@H]6O)CCC5(C)C4CCC3(C)C2C1C)CO[C@@H]1O[C@H](CO)[C@@H](O)[C@H](O)[C@H]1O (some centres not stated)
redox activity (% of DA3003) [1]: 5.01% [at 11.5 µM] (inactive) | activity change, negative = cytotoxicity (PA-1): 4.42% [at 11.6 µM] (inactive) | activity change, negative = cytotoxicity (SKOV3): -2.2% [at 11.6 µM] (inactive) | activity change, negative = cytotoxicity (Tov-21-G): -1.21% [at 11.6 µM] (inactive)
